Laboratory results from PubChem BioAssay (EPA / NIEHS).
Inconclusive results are not listed. Active and inactive are the calls of the source. How the source made its calls: active means hit-call score of the fitted dose curve at least 0.9, where 1 is the maximum; inconclusive means response in the unintended direction; inactive means score below 0.9.

How the values were obtained:
[1] = LTEA_HepaRG_LDH_cytotoxicity: Cytotoxicity Assessment in the Life Technologies and Expression Analysis (LTEA) Assay (AID 2283563);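 on AC50: LDH activity released into spent culture medium as a marker of cell death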
Procedure, shortened: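 Differentiated HepaRG cells in serum-free induction medium, exposed 48 h in duplicate to 8 half-log concentrations up to 100 uM in 0.5% DMSO. Cytotoxicity from LDH measured in spent medium, fit relative to DMSO.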

[2] = TOX21_p53_BLA_p2_viability: Viability Assessment in the Tox21 HCT-116 p53 Agonism Beta-lactamase Assay, Phase 2 (AID 2283591);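 further: compound exposure lasted 16 h at 37 °C; actives lower the ATP signal meaning cytotoxicity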
Procedure, shortened: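 HCT116 p53-bla cells, 4000/well, dosed after 5 h plating (217-fold dilution of DMSO stocks) and incubated 16 h at 37C. Viability taken as cellular ATP by CellTiter-Glo luminescence after 30 min RT; signal loss marks cytotoxicity.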

[3] = target: Cellular tumor antigen p53 (Homo sapiens) (UniProt P04637); assay: TOX21_p53_BLA_p2_ratio: Tox21 HCT-116 p53 Agonism Beta-lactamase Assay, Ratio, Phase 2 (AID 2283592)
Procedure, shortened: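 HCT-116 cells with p53-responsive beta-lactamase reporter, 4000 cells/well, preincubated 5 h, then compound in DMSO (217-fold dilution) for 16 h at 37C. CCF4-AM substrate 2 h at room temperature; 460/530 nm emission ratio fitted upward versus DMSO.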

[4] = TOX21_p53_BLA_p3_viability: Viability Assessment in the Tox21 HCT-116 p53 Agonism Beta-lactamase Assay, Phase 3 (AID 2283593);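 further: cells exposed to compound for 16 h before reading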
Procedure, shortened: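 HCT116 cells, 4000/well, dosed 5 h after plating by pin transfer (217-fold dilution from DMSO stock) and incubated 16 h at 37C, 5% CO2. Viability read as ATP luminescence with CellTiter-Glo after 30 min at room temperature.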

[5] = TOX21_p53_BLA_p4_viability: Viability Assessment in the Tox21 HCT-116 p53 Agonism Beta-lactamase Assay, Phase 4 (AID 2283597);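 further: hits lower the luminescence signal meaning cytotoxicity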
Procedure, shortened: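 HCT-116 p53-bla cells, 4000/well, dosed after 5 h attachment and incubated 16 h at 37 °C, 5% CO2. Viability from CellTiter-Glo ATP luminescence after 30 min at room temperature, taken after the beta-lactamase read; loss of signal indicates cytotoxicity.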

[6] = target: Cellular tumor antigen p53 (Homo sapiens) (UniProt P04637); assay: TOX21_p53_BLA_p5_ratio: Tox21 HCT-116 p53 Agonism Beta-lactamase Assay, Ratio, Phase 5 (AID 2283599)
Procedure, shortened: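 HCT-116 p53-bla cells (4000/well) plated 5 h, dosed with compound (217-fold DMSO dilution) for 16 h at 37 C; CCF4-AM substrate 2 h at room temperature. Activity is the 460/530 nm emission ratio (405 nm excitation), fitted in gain-of-signal direction versus DMSO.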

[7] = TOX21_p53_BLA_p5_viability: Viability Assessment in the Tox21 HCT-116 p53 Agonism Beta-lactamase Assay, Phase 5 (AID 2283600)
Procedure, shortened: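 HCT-116 p53 beta-lactamase reporter cells, 4000/well, were exposed to compound (pin transfer, 217-fold dilution) for 16 hours at 37C. Cellular ATP was read by CellTiter-Glo luminescence after 30 min at room temperature.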

[8] = target: Cellular tumor antigen p53 (Homo sapiens) (UniProt P04637); assay: TOX21_p53_BLA_p4_ratio: Tox21 HCT-116 p53 Agonism Beta-lactamase Assay, Ratio, Phase 4 (AID 2283601)
Procedure, shortened: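 HCT-116 p53 beta-lactamase reporter cells (4000/well) preincubated 5 h, then compound (217-fold dilution of DMSO stock) for 16 h at 37C. CCF4-AM substrate added 2 h at room temperature; 460/530 nm emission ratio fitted upward versus DMSO.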

[9] = Tanguay_ZF_120hpf_MORT_legacy: (Legacy) Oregon State University Tanguay Lab 120 Hour Post-fertilization zebrafish Assay for Mortality (AID 2283633);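 on AC50: fitted as increase in binary mortality versus DMSO negative control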
Procedure, shortened: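 Dechorionated Tropical 5D wild-type zebrafish embryos, one per well from 6 hpf, static exposure in 0.64% DMSO at 28C until 120 hpf. Mortality scored as binary by brightfield microscopy at 24 and 120 hpf.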

[10] = Tanguay_ZF_120hpf_YSE_legacy: (Legacy) Oregon State University Tanguay Lab 120 Hour Post-fertilization zebrafish Assay for Yolk Sac Edema (AID 2283634);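 on AC50: actives raise the incidence of yolk sac edema above the DMSO baseline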
Procedure, shortened: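 Dechorionated Tropical 5D wild-type zebrafish embryos were exposed statically, one per well, from 6 to 120 hpf at 28C in 0.64% DMSO. Yolk sac edema was scored present/absent by brightfield at 120 hpf, and dead embryos were excluded.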

[11] = Tanguay_ZF_120hpf_AXIS_legacy: (Legacy) Oregon State University Tanguay Lab 120 Hour Post-fertilization zebrafish Assay for Body Axis Malformation (AID 2283635);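 on AC50: potency for an increased fraction of larvae scored with body axis malformation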
Procedure, shortened: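 Dechorionated wild-type Tropical 5D zebrafish embryos, one per well, statically exposed from 6 hpf to 120 hpf at 28C in 0.64% DMSO final. Body axis malformation scored present/absent by brightfield microscopy at 120 hpf; dead embryos excluded.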

[12] = Tanguay_ZF_120hpf_EYE_legacy: (Legacy) Oregon State University Tanguay Lab 120 Hour Post-fertilization zebrafish Assay for Eye Malformation (AID 2283636);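 further: binary presence or absence of eye malformation scored by brightfield in 120 hpf larvae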
Procedure, shortened: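 Dechorionated Tropical 5D zebrafish embryos, one per well from 6 hpf, static exposure to 120 hpf at 28C, 0.64% DMSO. Eye malformation scored present/absent by brightfield; dead embryos not scored.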

[13] = Tanguay_ZF_120hpf_SNOU_legacy: (Legacy) Oregon State University Tanguay Lab 120 Hour Post-fertilization zebrafish Assay for Snout Malformation (AID 2283637)
Procedure, shortened: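 Dechorionated tropical 5D wild-type zebrafish embryos exposed statically from 6 to 120 hpf at 28C, one per well, in 0.64% DMSO. Snout malformation scored as present/absent by brightfield at 120 hpf; dead embryos not scored.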

[14] = Tanguay_ZF_120hpf_JAW_legacy: (Legacy) Oregon State University Tanguay Lab 120 Hour Post-fertilization zebrafish Assay for Jaw Malformation (AID 2283638);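 on AC50: active means more embryos with jaw malformation than DMSO controls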
Procedure, shortened: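 Dechorionated Tropical 5D wild-type zebrafish embryos, one per well, exposed statically from 6 hpf to 120 hpf at 28C in 0.64% DMSO. Jaw malformation was scored by brightfield microscopy as present or absent. It was not scored in dead embryos.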

[15] = Tanguay_ZF_120hpf_OTIC_legacy: (Legacy) Oregon State University Tanguay Lab 120 Hour Post-fertilization zebrafish Assay for Otic Vesicle Malformation (AID 2283639)
Procedure, shortened: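 Otic vesicle malformation is read as a yes/no morphology call at 120 hpf. Exposure is static at 28C with 0.64% (vol/vol) DMSO; embryos that die are excluded from non-mortality endpoints.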

[16] = Tanguay_ZF_120hpf_PE_legacy: (Legacy) Oregon State University Tanguay Lab 120 Hour Post-fertilization zebrafish Assay for Pericardial Edema (AID 2283640)
Procedure, shortened: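 Tropical 5D wild-type zebrafish embryos were statically exposed until 120 hpf at 28C, with 0.64% DMSO final. Pericardial edema was scored by brightfield as present or absent; endpoints were not scored in dead embryos.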

[17] = Tanguay_ZF_120hpf_SOMI_legacy: (Legacy) Oregon State University Tanguay Lab 120 Hour Post-fertilization zebrafish Assay for Somite Malformation (AID 2283647)
Procedure, shortened: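 Dechorionated Tropical 5D wild-type zebrafish embryos, one per well from 6 hpf, statically exposed at 28C to 120 hpf in 0.64% DMSO; somite malformation scored present/absent by brightfield; trimethyltin 5 uM positive control; dead embryos not scored.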

[18] = target: Cellular tumor antigen p53 (Homo sapiens) (UniProt P04637); assay: TOX21_p53_BLA_p3_ratio: Tox21 HCT-116 p53 Agonism Beta-lactamase Assay, Ratio, Phase 3 (AID 2283596)
Procedure, shortened: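 HCT116 p53-bla cells (4000/well) given compound in DMSO (217-fold dilution) after 5 h, incubated 16 h at 37C. CCF4-AM substrate 2 h at room temperature; 460/530 nm emission ratio, gain fitted against DMSO.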

[19] = Tanguay_ZF_120hpf_BRAI_legacy: (Legacy) Oregon State University Tanguay Lab 120 Hour Post-fertilization zebrafish Assay for Brain Malformation (AID 2283641)
Procedure, shortened: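 Tropical 5D wild-type zebrafish embryos exposed statically until 120 hpf at 28C, 0.64% DMSO final, sealed and dark. Brain malformation scored present/absent by brightfield at 120 hpf; dead embryos excluded. Trimethyltin chloride 5uM positive control.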

Measured: AC50

Cellular tumor antigen p53 (Homo sapiens), sequence (P04637 whole entry, looked up): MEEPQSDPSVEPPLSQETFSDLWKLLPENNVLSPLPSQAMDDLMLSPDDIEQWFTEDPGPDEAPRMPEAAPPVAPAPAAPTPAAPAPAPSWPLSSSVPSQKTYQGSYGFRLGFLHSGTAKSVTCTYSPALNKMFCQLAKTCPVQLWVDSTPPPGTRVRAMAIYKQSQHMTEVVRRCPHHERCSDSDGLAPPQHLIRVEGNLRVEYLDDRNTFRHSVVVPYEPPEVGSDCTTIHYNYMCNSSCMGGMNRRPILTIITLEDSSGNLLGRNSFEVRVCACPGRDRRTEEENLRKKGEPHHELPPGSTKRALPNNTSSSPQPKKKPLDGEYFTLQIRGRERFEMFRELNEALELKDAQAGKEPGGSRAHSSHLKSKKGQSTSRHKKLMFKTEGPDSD

O=C(O)Cn1c(=O)n(Cc2ccc(Br)cc2F)c(=O)c2ccc(Cl)cc21
inactive: [1] | [2] | [3] | [4] | [5] | [6] | [7] | [8] | [9] | [10] | [11] | [12] | [13] | [14] | [15] | [16] | [17]

C[C@]12CC[C@@H]3c4ccc(O)cc4CC[C@H]3[C@@H]1CCC2=O
inactive: [1] | [3] | [9] | [10] | [11] | [12] | [13] | [14] | [15] | [17]

CC(C)(O)c1ccc(CNC(=O)c2cccnc2Oc2ccc3nonc3c2)cc1
inactive: [1] | [2] | [3] | [18] | [6] | [8] | [9] | [10] | [11] | [12] | [13] | [14] | [15] | [17]

CC1(C)NC(=O)N(c2ccc([N+](=O)[O-])c(C(F)(F)F)c2)C1=O
inactive: [1] | [2] | [3] | [4] | [18] | [5] | [8] | [9] | [10] | [12] | [14] | [15] | [19] | [17]

O=C=NCCCCCCN=C=O
inactive: [1] | [3] | [4] | [18] | [7] | [8] | [9] | [10] | [11] | [13] | [14] | [15]

CN1C(=O)N(c2ccccc2Br)Cc2cnc(Nc3ccc4c(c3)OCC(CO)O4)nc21 (configuration not stated)
inactive: [4] | [9] | [15] | [19] | [17]
active: [1] 67.9 µM | [2] 70.4 µM | [3] 4.26 µM | [18] 13.8 µM | [5] 46.1 µM | [8] 14.2 µM | [10] 3.4 µM | [11] 2.03 µM | [12] 3.44 µM | [13] 2.27 µM | [14] 0.972 µM

CCN(Cc1cccnc1)C(=O)c1cccc(Cl)c1[C@]1(C)C(=O)N(Cc2ccc(OC)cc2OC)c2ccc(Cl)cc21
inactive: [2] | [4] | [5] | [10] | [11] | [13] | [14] | [15] | [17]
active: [1] 25.5 µM | [3] 43.2 µM | [18] 40.9 µM | [8] 44.5 µM | [9] 6.06 µM
